# Test results published in PubChem BioAssay (EPA / NIEHS).
# “And” between values parts separate entries of the source, which are not always exact repeats. Identical values can stand only once. Results filed as inconclusive are left out. The source made the active and inactive calls. How the source made its calls: active means hit-call score of the fitted dose curve at least 0.9, where 1 is the maximum; inconclusive means response in the unintended direction; inactive means score below 0.9.
# Assay: TOX21_p53_BLA_p2_viability: Viability Assessment in the Tox21 HCT-116 p53 Agonism Beta-lactamase Assay, Phase 2 (AID 2283591);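 further: compound exposure lasted 16 h at 37 °C; actives lower the ATP signal meaning cytotoxicity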
# Source text: TOX21_p53_BLA_p2 is a cell-based, single-readout assay that uses HCT116, a human intestinal cell line, […] in a 1536-well plate.TOX21_p53_BLA_p2_viability is an assay readout measuring cellular ATP content and detected with CellTiter-Glo Luciferase-coupled ATP quantitation.TOX21_p53_BLA_p2_viability used a type of viability reporter where loss-of-signal activity can be used to understand changes in the cell viability. Furthermore, this assay endpoint can be referred to as a secondary readout, because this assay has produced multiple assay endpoints where this one serves a viability function. To generalize the intended target to other relatable targets, this assay endpoint is annotated to the cell cycle intended target family, where the subfamily is cytotoxicity.
# Thawing Method: Place 14 mL of pre-warmed thaw medium into a 15 mL of conical tub. Remove the vial of cells to be thawed from liquid nitrogen and thaw rapidly by placing at 37C in a water bath with gentle agitation for 1-2 minutes. Decontaminate the vial by wiping with 70% ethanol before opening in a biological safety cabinet. Transfer the vial contents drop-wise into 14 mL of thaw medium in a sterile 15-mL conical tub. Centrifuge cells at 900 rpm for 4 minutes and resuspend in thaw medium. Transfer contents to the T75 tissue culture flask containing Thaw Medium and place flask in a humidified 37C/5% CO2 incubator. Switch to growth medium at first passage.Propagation Method: Aspirate medium, rinse once in DPBS, add 0.25% Trypsin/EDTA and swirl to coat the cell evenly. Add an equal volume of Growth Medium to inactivate Trypsin after 2-3 minutes incubation at 37C. Centrifuge cells at 900 rpm for 4 minutes and resuspend in growth medium. Cell should be passage or fed at least twice a week.Assay Protocol: Harvest cells from culture in growth medium and resuspend in assay medium. 2.2 Dispense 4000 cells/5 uL/well into 1536-well black/clear bottom plates using a Multidrop dispenser. After the cells were incubated at 37C for 5 hours, 23 nL of compounds dissolved in DMSO were transferred to the assay plate by a PinTool resulting in a 217-fold dilution. Incubate the plates for 16 hours at 37C, 5% CO2. Add 1 uL of 6X LiveBLAzer FRET B/G (CCF4-AM) Substrate Mixture to each well using a BioRAPTR dispenser and incubate the plates at room temperature for 2 hours. Measure fluorescence intensity at 460 and 530 nm emission and 405 nm excitation by an Envision detector. Data is expressed as the ratio of 460nm/530nm emissions. Add 4 uL of Cell-titer Glo to each well using BioRAPTR and incubate the plates at room temperature for […]. For cell viability readout that measures cytotoxicity, 4 ul/well of CellTiter-Glo reagent was added into the assay plates using a Flying Reagent Dispenser. After 30 min incubation at room temperature, the luminescence intensity in the plates was measured using a ViewLux plate reader.
Compound,outcome,AC50
O=C(O)c1ccccc1,inactive,
O=C(O)C1(C(=O)Nc2ccc(Cl)cc2Cl)CC1,inactive,
C#C[C@]1(O)CC[C@H]2[C@@H]3CCC4=CC(=O)CC[C@@H]4[C@H]3CC[C@@]21CC,inactive,
CCOC(=O)COc1cc(-n2ncc(C(F)(F)F)c(C)c2=O)c(F)cc1Cl,inactive,
O=C(Nc1ccc([N+](=O)[O-])cc1Cl)c1cc(Cl)ccc1O,,129 nM (active) and 152 nM (active)
C[C@]12C[C@H](O)[C@H]3[C@@H](CCC4=CC(=O)CC[C@@]43C)[C@@H]1CC[C@@H]2C(=O)CO,inactive,
CCCN(CCC)c1c([N+](=O)[O-])cc(C(F)(F)F)c(N)c1[N+](=O)[O-],,23.1 µM (active)
c1ccc(Nc2ccccc2)cc1,inactive,
CN(C)C(=O)Nc1ccc(Cl)c(Cl)c1,inactive,
C#CCOC(=O)[C@@H](C)Oc1ccc(Oc2ncc(Cl)cc2F)cc1,inactive,
CCCOC(=O)NCCCN(C)C,inactive,
COC(=O)c1ccc(I)cc1S(=O)(=O)NC(=O)Nc1nc(C)nc(OC)n1,inactive,
CCOC(=O)c1ccc(O)cc1,inactive,
COc1nc(C)nc(NC(=O)NS(=O)(=O)c2ccccc2OCCCl)n1,inactive,
CC(C)(c1ccc(O)cc1)c1ccc(O)cc1,inactive,
CCOC(=O)NCCOc1ccc(Oc2ccccc2)cc1,inactive,
CCOC(=O)C(C)Oc1ccc(Oc2nc3ccc(Cl)cc3o2)cc1 (centres undefined),inactive,

Compound,outcome,AC50
N[C@@H](Cc1cc(I)c(Oc2ccc(O)c(I)c2)c(I)c1)C(=O)O,inactive,
COC(=O)CSc1cc(N=c2sc(=O)n3n2CCCC3)c(F)cc1Cl,inactive,
CCCCC(CC)COC(=O)c1ccccc1C(=O)O (centres undefined),inactive,
CCCCCCC(C)OC(=O)COc1nc(F)c(Cl)c(N)c1Cl (centres undefined),,70.8 µM (active)
CCCCC(CC)CN1C(=O)C2C3C=CC(C3)C2C1=O (centres undefined),inactive,
CC(C)(C)[C@@H](O)[C@@H](Cc1ccc(Cl)cc1)n1cncn1,inactive,
CC(=O)[C@H]1CC[C@H]2[C@@H]3CCC4=CC(=O)CC[C@]4(C)[C@H]3CC[C@]12C,inactive,
CCCCOC(=O)[C@@H](C)Oc1ccc(Oc2ccc(C(F)(F)F)cn2)cc1,inactive,
CC1(C)C(C=C(Cl)Cl)C1C(=O)OCc1cccc(Oc2ccccc2)c1 (centres undefined),inactive,
Oc1ccc(C(c2ccc(O)cc2)C(Cl)(Cl)Cl)cc1,,54.6 µM (active) and 45.9 µM (active)
CCCOC(=O)c1ccc(C(=O)OCCC)nc1,inactive,
CCCCOC(=O)C(C)Oc1ccc(Oc2ccc(C(F)(F)F)cn2)cc1 (centres undefined),inactive,
CC(C)CCCCCCc1ccc(O)cc1,inactive,
Cc1nn(C)c(Oc2ccccc2)c1C=NOCc1ccc(C(=O)OC(C)(C)C)cc1,inactive,
OB(O)O,inactive,
C[C@]12CC[C@@H]3c4ccc(O)cc4C[C@@H](CCCCCCCCCS(=O)CCCC(F)(F)C(F)(F)F)[C@H]3[C@@H]1CC[C@@H]2O (some centres undefined),inactive,
CCN(Cc1c(F)cccc1Cl)c1c([N+](=O)[O-])cc(C(F)(F)F)cc1[N+](=O)[O-],inactive,
